Screening results: PubChem BioAssay, Corson Lab, School of Medicine, Indiana University
This excerpt belongs to a sample that is enriched for hits.
FECH block = human FECH heme synthesis enzyme inhibition | purified FECH, Ni-mesoporphyrin absorbance 550 nm | 3.3% of 20,000 active | calls only at 10 µM (by protocol) | P22830 | AID 1671448;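 active means enzyme reaction rate more than 3 SD below the solvent-only control wells on the same plate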;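 further: lower slope than DMSO wells means FECH inhibition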
Calls only; n = inactive; + = active, no number.

SMILES	FECH block
Cc1ccnc(CC(C)N(C)Cc2cc(Cn3cncn3)c(C)cc2C)c1 (stereo not given)	n
CC(C)CCNC(=O)CN1CCCN(Cc2ccccc2)S1(=O)=O	n
Cc1ccc(CN2CCCN(CC(N)=O)S2(=O)=O)cc1	n
Cc1ccc(CN2CCCN(Cc3ccc(Cl)cc3)S2(=O)=O)cc1	+
COc1ccc2c(c1)c(C(=O)NC(C)CCn1cccn1)c(C)n2C (stereo not given)	n
CCNC(=O)CN1CCCC(C(=O)c2ccc3c4c(cccc24)CC3)C1 (stereo not given)	n
c1cc(C2NCCc3[nH]cnc32)c2cc[nH]c2c1 (stereo not given)	n
Cc1ccccc1CN1CCCN(Cc2ccc(Cl)cc2)S1(=O)=O	n
c1ccc2[nH]c(C3NCCc4[nH]cnc43)nc2c1 (stereo not given)	+
O=S1(=O)N(Cc2ccccc2)CCCN1Cc1ccccc1Cl	n
